# Experimental data from PubChem BioAssay (NCI).
# The panel holds about 83,000 compounds, 20% with a hit somewhere; the sample as a whole holds those more often.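 For each line, cells grew in 96-well plates with the test compound present at a single concentration for 48 hours.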 Unmarked numbers belong to inactive results. Activity calls are given as the source filed them. The calls were made as follows: active = growth percent below 10; inactive = the rest.
# Tested on: HL-60(TB) leukemia
# Experiment: NCI-60 one-dose screen, 48 h (100 = growth as untreated, 0 = no growth, -100 = all killed)
# Conditions: 10 µM unless noted
row,SMILES,growth
1,CC1OC(Oc2c(-c3ccc(O)c(O)c3)oc3cc(O)cc(O)c3c2=O)C(O)C(O)C1O (stereo not drawn),106%
2,COc1ccc(/C=C/C(=O)NCC(C)O)cc1 (stereo not drawn),109%
3,CN1CCN(C(=O)[C@]23CCC(C)(C)C[C@H]2C2=CC[C@@H]4[C@@]5(C)C/C(=C/c6ccncc6)C(=O)C(C)(C)[C@@H]5CC[C@@]4(C)[C@]2(C)CC3)CC1,-41.7% (active)
